Test results: the supplement of paper PMC11219838
Unmarked numbers belong to inactive results.

system: Caenorhabditis elegans dauer (daf-2(e1370)); experiment: proportion of mobile C. elegans dauer larvae relative to DMSO control (fraction of DMSO control); higher = more viable, less nematicidal, active = 0.63 or less; extreme values may be limits of the assay; details: 60 µM; 5 days; temperature: 20 °C
Experimental: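 DODA library (846 commercial 1,3,4- and 1,2,4-oxadiazole compounds plus commercial nematicide controls) screened at a single dose of 60 µM (0.6% DMSO) in 96-well plates, two biological replicates. Read-outs: C. elegans N2 L1 survival/reproduction score at day 6, 20 °C (0: 0-10 worms, 1: 11-20, 2: 21-50, 3: >50, 4: overgrown/starved). C. elegans daf-2 dauer, D. dipsaci and M. hapla J2 mobility at day 5, 20 °C, and P. penetrans mobility at day 5, 20 °C, each relative to DMSO controls. M. hapla egg hatching at day 12, 25 °C, relative to the mean of 8 DMSO wells on the same plate.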

Compound	proportion of mobile C. elegans dauer larvae
COc1cccc(-c2nnc(SCC(=O)NC3CCCCC3)o2)c1	1
CC(=O)Nc1cccc(-c2nnc(SCc3ccc(F)cc3)o2)c1	1
O=C(Nc1ccccc1-c1nc(-c2ccncc2)no1)c1ccccc1Cl	1
Cc1ccc(-c2noc(-c3ccc(C)cc3C)n2)cc1	1
COc1ccccc1-c1nc(-c2ccc(Br)cc2)no1	1
Cc1ccc(OCc2nc(-c3ccc(F)cc3)no2)cc1C	1
Cc1ccc(-c2nnc(SCC(=O)Nc3ccc(F)cc3)o2)cc1	1
c1cc(-c2noc(C34CC5CC(CC(C5)C3)C4)n2)ccn1	1
CCCCSc1nnc(-c2ccc(Br)cc2)o1	0.5 (active)
O=C(CSc1nnc(-c2ccncc2)o1)Nc1ccc(Cl)cc1Cl	1
N#Cc1ccccc1CSc1nnc(-c2ccncc2)o1	1
N#Cc1ccc(CSc2nnc(-c3ccccc3)o2)cc1	1
CCCC(=O)Nc1ccccc1-c1nc(-c2cccnc2)no1	1
CCc1nc(-c2ccc(-c3ccccc3)nc2OC)no1	1
N#Cc1cccc(CSc2nnc(-c3ccncc3)o2)c1	1
Brc1cccc(-c2noc(-c3ccc4c(c3)OCO4)n2)c1	1
Cc1cccc(-c2noc(COc3ccc(Br)cc3)n2)c1	1
Cc1ccc(-c2noc(-c3ccc(Br)cc3)n2)cc1	1
COc1ccc(-c2nnc(SCC(=O)Nc3ccc(Br)cc3C)o2)cc1	1
Cc1ccc(OCc2nc(-c3ccc4c(c3)OCO4)no2)cc1C	1

Compound	proportion of mobile C. elegans dauer larvae
COc1cccc(CSc2nnc(-c3ccco3)n2C)c1	1
CC1Cc2ccccc2N1C(=O)CSc1nnc(-c2ccccc2)o1 (stereo not given)	1
COc1ccc(-c2noc(CSc3ccc(C)cc3)n2)cc1	1
COc1ccccc1OCc1nc(-c2cccc(Br)c2)no1	1
O=C(c1ccccc1-c1nc(-c2ccc(Cl)cc2)no1)N1CCCCC1	1
O=C(CSc1nnc(-c2ccc(Cl)cc2)o1)NCc1ccccc1	1
CC(C)(C)c1ccc(OCc2nc(-c3ccncc3)no2)c(Br)c1	1
Cc1ccc(C)c(-c2nc(-c3cccnc3)no2)c1	0.727
Clc1ccccc1OCc1nc(-c2ccc(Br)cc2)no1	1
CCN(CC)C(=O)CSc1nnc(-c2ccc(Cl)cc2Cl)o1	1
Cc1cc(C)cc(OCc2nc(-c3ccccc3Cl)no2)c1	1
Cc1ccc(-c2nc(-c3ccc(F)cc3)no2)cc1	0 (active)
O=C(CSc1nnc(-c2cccc(Cl)c2)o1)N1CCCCC1	1
COc1cccc(-c2noc(COc3ccc(C(C)C)cc3)n2)c1	1
COc1ccc(-c2nnc(SCc3cccc(C#N)c3)o2)cc1	1
COc1ccc(-c2noc(COc3ccc(Cl)cc3C)n2)cc1	1
Cc1ccc(-c2nc(-c3cccc(C(F)(F)F)c3)no2)cc1	1
Clc1cccc(-c2nc(-c3ccc4c(c3)OCO4)no2)c1	1
COc1ccc(-c2noc(COc3ccccc3)n2)cc1	1
COc1cccc(-c2noc(-c3c(F)cccc3F)n2)c1	1
